This note sets out measurements from PubChem BioAssay (Tox21).

Results filed as inconclusive are left out. A number with no mark means an inactive call. The source made the active and inactive calls. Calls follow the shape of the full dose curve.
% is scaled to controls: 0 for no effect and ±100 for the full control effect; potency is read from the fitted curve at half-maximal effect.

Chain of Peroxisome proliferator-activated receptor gamma (Homo sapiens) (P37231 whole entry, looked up): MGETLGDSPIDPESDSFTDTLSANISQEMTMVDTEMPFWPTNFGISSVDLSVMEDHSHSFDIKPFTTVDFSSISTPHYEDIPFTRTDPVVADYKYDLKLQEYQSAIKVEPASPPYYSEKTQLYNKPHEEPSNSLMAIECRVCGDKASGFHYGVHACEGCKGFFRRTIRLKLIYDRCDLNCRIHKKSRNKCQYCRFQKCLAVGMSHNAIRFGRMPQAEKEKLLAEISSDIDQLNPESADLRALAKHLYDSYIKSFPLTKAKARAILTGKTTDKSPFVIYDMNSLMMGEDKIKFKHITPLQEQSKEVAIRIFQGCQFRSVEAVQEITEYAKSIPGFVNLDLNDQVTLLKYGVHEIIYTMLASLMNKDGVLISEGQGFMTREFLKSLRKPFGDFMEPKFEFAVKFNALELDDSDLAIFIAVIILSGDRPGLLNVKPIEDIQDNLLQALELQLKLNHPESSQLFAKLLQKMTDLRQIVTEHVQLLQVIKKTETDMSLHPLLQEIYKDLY

This assay addresses Peroxisome proliferator-activated receptor gamma (Homo sapiens) (UniProt P37231). Nature of the assay: qHTS assay to identify small molecule antagonists of the peroxisome proliferator-activated receptor gamma (PPARg) signaling pathway (AID 743191). Also: nearly all actives have a fitted effect of over 30% in size. As to conditions: HEK293H PPARg-UAS-bla, beta-lactamase ratio, antagonist, 17 h; series mostly up to 62.6 µM; ratio activity, negative = inhibition: at the top concentration. The text has this:
U.S. Tox21 Program National Center for Advancing Translational Sciences [NCATS] NIH Chemical Genomics Center [NCGC] U.S. Environmental Protection Agency [EPA] National Institutes of Environmental Health Sciences [NIEHS] National Toxicology Program [NTP] U.S. Food and Drug Administration [FDA] Tox21 Assay Overview: The peroxisome proliferator-activated receptors (PPARs) are lipid-activated transcription factors of the nuclear receptor superfamily with three distinct subtypes namely PPAR alpha, PPAR delta (also called PPAR beta) and PPAR gamma (PPARg). All these subtypes heterodimerize with Retinoid X receptor (RXR) and these heterodimers regulate transcription of various genes. PPAR-gamma receptor (glitazone receptor) is involved in the regulation of glucose and lipid metabolism. To identify the compounds that inhibit PPAR-gamma signaling, GeneBLAzer PPAR gamma UAS-bla HEK293H cell line (Invitrogen, Carlsbad, CA, USA) containing a beta-lactamase reporter gene under control of an Upstream Activator Sequence (UAS) was used to screen the Tox21 compound library.
Tox21 Assay Protocol Summary: PPARg-bla cells were dispensed at 3000 cells/6uL/well in 1536-well black wall/clear bottom plates using a Multidrop Combi (Thermo Fisher Scientific, Waltham, MA) dispenser. After the assay plates were incubated at 37C and 5% CO2 for 5 h, 23 nL of compounds dissolved in DMSO, positive controls or DMSO only was transferred to the assay plate by a Pintool station (Kalypsys, San Diego, CA). The assay plates were incubated at 37C for 17 h. After 1 uL of LiveBLAzerTM B/G FRET substrate was added using a Bioraptr Flying Reagent Dispenser (FRD) workstation (Beckman Coulter, Indianapolis, IN, USA), the plates were incubated at room temperature for 1 h, and fluorescence intensity was measured by an Envision plate reader (PerkinElmer, Shelton, CT).
In general terms: qHTS replaces the single test concentration by a dilution series.
Turning to `O=C1OC[C@H](Cc2cccc(O)c2)[C@H]1Cc1cccc(O)c1`, the “ratio activity, negative = inhibition” value was -17.5% [at 29.1 µM].

As for `O=c1[nH][nH]c(=O)c2cc([N+](=O)[O-])ccc12`, the “ratio activity, negative = inhibition” value was 3.19% [at 81.1 µM]. The same measure, in the same setting: the value for `O=S(=O)(Cl)c1c(Cl)cccc1Cl` was 4.25%; that for `O=C1NC(=O)c2cccc3cccc1c23` was -6.13%. The same measure, in the same setting: the value for `CC(C)c1ccc(C(=O)N=C(N)N)cc1S(C)(=O)=O` was 2.56%.

Turning to `CCCCCCCC(=O)Oc1c(Br)cc(C#N)cc1Br`, the Potency was 34.5 µM (active). For `CNCc1ccc(NC(=O)c2c[nH]c3c2C(=O)CCC3)cc1`, the “ratio activity, negative = inhibition” value is -19.6%. As to `CNc1c2c(nn1C)CCCC2`, the “ratio activity, negative = inhibition” value was -17.9%.

For `CC(=O)c1ccc[nH]1`, the “ratio activity, negative = inhibition” value is 1.22%. With `O=C(O)CCC(=O)c1ccc(-c2ccccc2)cc1`, the “ratio activity, negative = inhibition” value is -3.44%. For the compound `CC(=O)NCCO`, the “ratio activity, negative = inhibition” value is 4.19%.

Regarding `CN=C(N)NC(=O)Nc1c(C)cccc1C`, the “ratio activity, negative = inhibition” value is -14%. As for `CS(=O)(=O)c1ccc([C@@H](C[C@H]2CCC(=O)C2)C(=O)Nc2cnccn2)cc1Cl`, the “ratio activity, negative = inhibition” value was -10.6%. With `CCCCCCCCCCCCCCN(C)C`, the “ratio activity, negative = inhibition” value was -16.4% [at 29.1 µM].

As for `CC(C)COC(=O)COc1cc(Cl)c(Cl)cc1Cl`, the “ratio activity, negative = inhibition” value is 17%.

Consider `Cc1ccc(Cl)cc1N`, for which the “ratio activity, negative = inhibition” value is 10.1% [at 81.1 µM]. As to `CC(C)COC(=O)c1ccc(O)cc1`, the “ratio activity, negative = inhibition” value was -24.4%.

Take `O=C1CC[C@@H](C(=O)O)N1`: the “ratio activity, negative = inhibition” value was -10.4%. Regarding `CCCCCCCC(=O)OCCCCCC`, the “ratio activity, negative = inhibition” value was -2.49%. On the same count and under the same terms, the value for `Cc1cccc(C)c1NC(=O)c1cc(S(N)(=O)=O)c(Cl)cc1O` was 16.9%; that for `COC(=O)c1sccc1S(N)(=O)=O` was 0.905%. On the same count and under the same terms, to `c1ccc(CCCc2ccncc2)cc1` belongs -0.719%. For the compound `O=C(O)c1ccc(O)cc1O`, the “ratio activity, negative = inhibition” value is 2.41% [at 81.1 µM].

For the compound `CC1C(C)(C)C2=C(C(=O)CCC2)C1(C)C` (stereo not given), the “ratio activity, negative = inhibition” value is 1.55%. `CCN(Cc1cccc(S(=O)(=O)O)c1)c1ccc(C(=C2C=CC(=[N+](CC)Cc3cccc(S(=O)(=O)O)c3)C=C2)c2ccc(O)cc2S(=O)(=O)[O-])cc1`: the “ratio activity, negative = inhibition” value was 1.55%. The same measure, in the same setting: the value for `C=CCOC(=O)COCCC(C)C` was -10%. `O=C(c1ccccc1)C1CCC1`: the “ratio activity, negative = inhibition” value was 0.436%. In the case of `O=C(O)CN1C(=O)c2cccc3cccc(c23)C1=O`, the “ratio activity, negative = inhibition” value is -1.43%. With `O=C(NC(Cc1cc(=O)[nH]c2ccccc12)C(=O)O)c1ccc(Cl)cc1` (stereo not given), the “ratio activity, negative = inhibition” value is 0.163%. Consider `COc1ccc(-n2nc(C(F)F)cc2-c2ccc(S(C)=O)cc2)cc1` (stereo not given), for which the “ratio activity, negative = inhibition” value was 24.3%. On to `O=C(O)CNC(=O)c1ccccc1I`, for which the “ratio activity, negative = inhibition” value was -8.23%. As for `Nc1nc(-c2ccc([N+](=O)[O-])cc2)cs1`, the “ratio activity, negative = inhibition” value is -19.2% [at 81.1 µM].

With `O=C(C(=O)c1ccco1)c1ccco1`, the “ratio activity, negative = inhibition” value was 1.04% [at 81.1 µM]. On to `CCN(CC)c1ccc(C(=C2C=CC(=[N+](CC)CC)C=C2)c2ccc(S(=O)(=O)O)cc2S(=O)(=O)[O-])cc1`, for which the “ratio activity, negative = inhibition” value is -0.627%. `O=S(=O)(O)CO`: the “ratio activity, negative = inhibition” value is 4.58%. The same measure, in the same setting: the value for `CCC(CO)(CO)[N+](=O)[O-]` was -0.53%; that for `CCOc1ncc(F)c(=O)[nH]1` was 1.83%; that for `O=P(O)(O)Oc1ccccc1` was -0.222%.

Take `COc1cc(NC(C)CCCN)c2ncccc2c1` (stereo not given): the “ratio activity, negative = inhibition” value was -12.4%. For the compound `COc1ccc(-c2cc(=S)ss2)cc1`, the “ratio activity, negative = inhibition” value is -1.63%.
